{"source": "PubChem BioAssay", "data": [{"system": "wheat germ agglutinin (Triticum aestivum), Alexa647-labelled", "assay": "Alexa647-WGA lectin binding to printed small molecules – biochemical, small-molecule microarray, 635/667 nm fluorescence, artefact control for SMM control-protein annotation, profiling panel (AID 1140);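 note: score merges 667 nm feature emission with signal to noise over triplicate slides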", "details": "WGA-A647 binding, 635 nm fluorescence, higher = more signal", "values": [{"smiles": "CCOC(=O)CCN1C(=O)[C@H]2[C@H]3[C@H](O)[C@H](O)CC(=NOC[C@@H](O)COCc4ccco4)[C@@H]3CC[C@H]2C1=O", "composite z-score": 0.0513}, {"smiles": "COc1ccc([Si](C)(C)[C@H]2[C@H](CC(=O)N3CCC[C@H]3CO)O[C@@]3(C(=O)N(Cc4cccc(N5C(=O)COc6ccccc65)c4)c4ccccc43)[C@@H]2C)cc1", "composite z-score": -0.32}, {"smiles": "CC(=O)OC[C@H]1O[C@H](CCON=C(C)CCC(=O)OC[C@H]2O[C@H](C#Cc3ccccc3)C=C[C@@H]2Oc2ccc(C)cc2)C=C[C@@H]1OC(C)=O", "composite z-score": 0.0698}, {"smiles": "CCOC(=O)[C@H](CC(C)C)NC(=O)CCC1CC(OC(=O)NCc2cccc3ccccc23)CC2(CCCC(COC(=O)NCCN3CCOCC3)O2)O1", "note": "(stereo partly specified)", "composite z-score": 0.255}, {"smiles": "CN1C(=O)C2C=CC(C(O)C(c3ccccc3)c3ccccc3)N(NC(=O)OC(C)(C)C)C2C1=O", "note": "(stereo unspecified)", "composite z-score": 1.09}, {"smiles": "Cc1cc2c(c(=O)o1)[C@H](O)[C@H]1O[C@H]1C2=O", "composite z-score": -0.137}, {"smiles": "O=C(NN=C1C[C@@H](O)[C@@H](O)[C@@H]2[C@@H]3C(=O)N(c4cccc(Oc5ccccc5)c4)C(=O)[C@@H]3CC[C@@H]12)OCc1ccccc1", "composite z-score": 0.764}, {"smiles": "COC(=O)C1=CCC(c2cccc(Cl)c2)O1", "note": "(stereo unspecified)", "composite z-score": -0.455}, {"smiles": "NC(=O)NCC#Cc1ccc2c(c1)[C@]1(C(=O)N2)[C@H](c2ccc(O)cc2)N2[C@H](c3ccccc3)[C@H](c3ccccc3)OC(=O)[C@H]2[C@@H]1C(=O)N1CCCCCCC1", "composite z-score": 0.604}, {"smiles": "CC(C)[C@@H](OCc1ccccc1)[C@H](C)C=NOC[C@@H](C)[C@H](OCc1ccccc1)C(C)C", "composite z-score": -0.0388}, {"smiles": "COc1ccc(O[C@H]2C=C[C@@H](c3ccccc3)O[C@@H]2COC(=O)N2CCCCC2)cc1", "composite z-score": -0.249}, {"smiles": "CO[C@@H]1COC(=O)CC=C[C@@H](C)[C@H](OC)COC(=O)[C@H](COCc2ccccc2)NC(=O)CC=C[C@H]1C", "composite z-score": -1.13}, {"smiles": "CO[C@@H]1COC(=O)[C@@H]2CCCN2C(=O)[C@@H](C)COC(=O)[C@H](COCc2ccccc2)NC(=O)CC=C[C@H]1C", "composite z-score": -0.07}, {"smiles": "CC(=O)OC[C@H]1O[C@H](CCON=C(C)CCN2CCc3nc(-c4ccccc4)c(-c4ccccc4)cc3C2)C=C[C@@H]1OC(C)=O", "composite z-score": 0.563}, {"smiles": "CCCC[C@@H](O)C1=C(C)C[C@H]2C(=O)N(Cc3ccccc3)C(=O)[C@H]2[C@H]1CO", "composite z-score": -0.423}, {"smiles": "O=C1[C@H]2[C@H]3[C@H](O)[C@H](O)CC(=NO[C@@H]4O[C@H](CO)[C@@H](O)[C@H](O)[C@H]4O)[C@H]3CC[C@H]2C(=O)N1C1CCCCC1", "composite z-score": 0.183}, {"smiles": "COC(=O)C1=C(C)[C@@H](O)[C@@H](C)[C@H](c2c(OC)c(OC)c(C)c(OC)c2OC)O1", "composite z-score": -0.611}, {"smiles": "COc1ccc(-c2ccc3c(n2)CCCN3CC(O)CN2CCCc3nc(C)c(C)cc32)cc1", "note": "(stereo unspecified)", "composite z-score": 1.03}, {"smiles": "CC(C)(C)OC(=O)CC[C@]1(C(=O)NCc2ccccc2)N=C(c2ccc(OCCCO)cc2)O[C@H]1c1ccccc1", "composite z-score": 0.732}, {"smiles": "CC(=O)OC[C@H]1O[C@H](C#CCCCc2ccccc2)C=C[C@@H]1OC(C)=O", "composite z-score": 0.353}, {"smiles": "CS(=O)(=O)CCOC(=O)C1=CC(CCCO)=CC(c2cccs2)N(Cc2cccc(OC(F)(F)F)c2)C=C1C(=O)OCCS(C)(=O)=O", "note": "(stereo unspecified)", "composite z-score": 1.02}, {"smiles": "NCCCCCNC(=O)[C@@H]1C[C@@H]2C(=O)N3CCC[C@H]3C(=O)N2[C@@H]1c1cccc(OCCO)c1", "composite z-score": 0.881}, {"smiles": "CC(C)=C1C(=O)C(c2ccccc2)=C2CN3C(=O)N(CCc4ccccc4)C(=O)[C@]3(Cc3ccc(F)cc3)[C@H]21", "composite z-score": 0.338}, {"smiles": "COc1ccc(COC(=O)NN=C2C[C@@H](O)[C@@H](O)[C@@H]3[C@@H]4C(=O)N(Cc5ccc6c(c5)OCO6)C(=O)[C@@H]4CC[C@@H]23)cc1", "composite z-score": 0.247}, {"smiles": "CCOC(=O)C[C@H]1[C@H](OC(=O)c2ccc(C(=O)c3ccccc3)cc2)[C@@H](NC(=O)c2ccc(-c3ccccc3)cc2)c2cc(OCCCO)ccc2N1C(=O)c1ccc2ccccc2n1", "composite z-score": 0.185}, {"smiles": "C[C@@H]1CC[C@H]2C(=O)O[C@H](COc3ccc(C(C)(C)C)cc3)CN2[C@H]1c1ccc(Br)cc1", "composite z-score": 0.148}, {"smiles": "CC(C)CON=C1C[C@@H](O)[C@@H](O)[C@@H]2[C@@H]3C(=O)N([C@@H](C)c4ccccc4)C(=O)[C@@H]3CC[C@H]12", "composite z-score": 0.122}, {"smiles": "O=C1CCCC=C1C(O)CCOCc1ccccc1", "note": "(stereo unspecified)", "composite z-score": -0.123}, {"smiles": "CCc1cccc(NC(=O)O[C@H]2[C@H](OC(=O)Nc3ccc4c(c3)OCO4)[C@@H](OC(=O)Nc3ccc4c(c3)OCO4)[C@@H](OC)O[C@@H]2CO)c1", "composite z-score": 0.809}, {"smiles": "O=C1[C@H]2[C@H]3[C@H](O)[C@H](O)CC(=NO[C@@H]4O[C@H](CO)[C@@H](O)[C@H](O)[C@H]4O)[C@@H]3CC[C@H]2C(=O)N1Cc1ccc2c(c1)OCO2", "composite z-score": 0.63}, {"smiles": "COC(=O)[C@H](C)NC(=O)[C@@H](C)CO", "composite z-score": 1}, {"smiles": "CC1CC/C=C\\[C@H]2OC34C=CCN(Cn5nnc6ccccc65)C(=O)[C@H]3N(CCO)C(=O)[C@@H]4C2C(=O)O1", "note": "(stereo partly specified)", "composite z-score": 1.24}, {"smiles": "O=C1CCCC2OC12C(O)CCc1ccccc1", "note": "(stereo unspecified)", "composite z-score": -0.0681}, {"smiles": "CO[C@@H]1COC(=O)[C@H](C)NC(=O)[C@@H](C)COC(=O)CCC[C@H]1C", "composite z-score": 0.405}, {"smiles": "CCN1C(=O)[C@H]2[C@H]3[C@H](O)[C@H](O)CC(=NOC[C@@H](C)[C@H](OCc4ccccc4)C(C)C)[C@@H]3CC[C@H]2C1=O", "composite z-score": 0.564}, {"smiles": "O=C1[C@H]2[C@H]3[C@H](O)[C@H](O)CC(=NOCc4ccccc4)[C@@H]3CC[C@H]2C(=O)N1C1CCCCC1", "composite z-score": -0.0558}]}]}
